The panel holds about 83,000 compounds, 20% with a hit somewhere; the sample as a whole holds those more often.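 Compound tested at a single concentration for 48 hours in 96-well plates; a percent growth value below 10 was scored as active.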 Active and inactive are the calls of the source.
The compounds below were run on HL-60(TB) leukemia (assay: NCI-60 one-dose screen, 48 h (100 = growth as untreated, 0 = no growth, -100 = all killed)). Conditions: 10 µM unless noted.
Method: Growth inhibition of the HL-60(TB) human tumor cell line is measured as a screen for anti-cancer activity. Cells are grown in 96 well plates and exposed to the test compound for 48 hours. Compounds are tested at a single concentration, which is 10^-5 M for most compounds. The reported endpoint is percent growth (GI% or GIPRCNT), where numbers from 0 - 100% represent growth inhibition, and numbers from -100% - 0 represent cell death. For example, a value of 40 represents 60% growth inhibition. A value of 0 means no net growth occurred over the course of the experiment. A value of -40 indicates 40% of cells at the beginning of the experiment died by the end of the experiment. A value of -100 means all cells are dead at the end of the experiment.
NCI-60 Human Tumor Cell Lines Screen was performed using the standard one-dose NCI protocol, which is described in more detail at https://dtp.cancer.gov/discovery_development/nci-60/default.htm.
Compounds with GIPRCNT values below 10 were considered active. Activity score was based on GIPRCNT using the following formula: […]
Score is 0 for GIPRCNT values of 100 or above, 50 for GIPRCNT values of 0, and 100 for GIPRCNT values of -100.

| Structure (SMILES) | growth |
| --- | --- |
| CC1=C([Te]c2ccc(O)cc2)C(=O)c2ccccc2C1=O | -38% (active) |
| CCC1CN1CCCCN1CC1CC (stereo not given) | 123% (inactive) |
| Cn1cc(-c2csc(-c3cn(CCN4CCOCC4)c4ccc(F)cc34)n2)c2cccnc21 | 1.01% (active) |
| C[C@@]1(CCCCCCCCCc2ccc(O)cc2)C[C@]2(C)OC(=O)C[C@@H]2OO1 | 81% (inactive) |
| C=CCn1cc(C=C2C(=O)N(C)C(=O)N(C)C2=O)c2ccccc21 | 121% (inactive) |
| CC(C)CCC(=O)O[C@H]1CC[C@H]2[C@@H]3CCC4=CC(=O)CC[C@]4(C)[C@H]3CC[C@]12C | 108% (inactive) |
| N#C[S-].[Au+].c1ccc(CN2[CH-]N(Cc3ccccc3)C(c3ccccc3)=C2c2ccccc2)cc1 | -44.1% (active) |
| c1ccc(COc2ccc3[nH]cc(CCN(Cc4ccccc4)Cc4ccccc4)c3c2)cc1 | 91.8% (inactive) |
| COc1cc([C@@H]2c3cc4c(cc3[C@H](OC(C)=O)[C@H]3COC(=O)[C@H]23)OCO4)cc(OC)c1OC | -24.8% (active) |
| CC[C@H](C)[C@H](NC(=O)[C@H]1CCCCN1C)C(=O)N(C)[C@H](CCc1nc(C(=O)N[C@@H](Cc2ccccc2)C[C@H](C)C(=O)OC)cs1)C(C)C | -21.2% (active) |
| CN(C)C1C(=O)C(C(N)=O)=C(O)C2(O)C(=O)C3=C(O)c4c(O)cccc4C(C)(O)C3CC12.[Cl][Sb]([Cl])[Cl] (stereo not given) | 31.4% (inactive) |
| CC(C)COC(C[N+](=O)[O-])C(Cl)(Cl)Cl (stereo not given) | 93% (inactive) |
| C[C@@H]1C[C@@]2(C)[C@@H](CC[C@@H]3[C@@H]2CC[C@]2(C)C(=O)CC[C@@H]32)CC1=O | 74.6% (inactive) |
| COc1cc2c(cc1OCCCCn1c(-c3cccs3)nc3ccccc31)N=C[C@@H]1CCCN1C2=O | -18.7% (active) |
| O=C1C2C(C(=O)[N]1[Hg][c]1cccs1)C1(Cl)C(Cl)=C(Cl)C2(Cl)C1(Cl)Cl (stereo not given) | -12.1% (active) |
| CCCC(C)C1(CC)C(=O)NC(=O)N(C)C1=O (stereo not given) | 94.8% (inactive) |
| COC(=O)N[C@H]1CCc2c(Br)c(OC)c(OC)c(OC)c2-c2ccc(SC)c(=O)cc21 | -43.7% (active) |
| COC(=O)[C@@H](C)C[C@H](Cc1ccccc1)NC(=O)c1csc([C@@H](C[C@H](C(C)C)N(C)C(=O)[C@@H](NC(=O)[C@H]2CCCCN2C)C(C(F)(F)F)C(F)(F)F)OC(C)=O)n1 | -33.7% (active) |
| c1cnc2[nH]cc(-c3csc(-c4cn(CCCCN5CCOCC5)c5ccccc45)n3)c2c1 | -58.2% (active) |
| CCOP(=O)(NC[C@H]1O[C@](O)(CO)[C@@H](O)[C@@H]1O)OCC | 101% (inactive) |

| Structure (SMILES) | growth |
| --- | --- |
| CCN(CC)CCOC(=O)C(OC(C)C)(c1ccccc1)c1ccccc1 | 99.6% (inactive) |
| CC[C@H](C)[C@H](NC(=O)[C@H]1CCCCN1C)C(=O)N(C)[C@H](C[C@@H](OC(C)=O)c1nc(C(=O)N[C@@H](Cc2ccccc2)C[C@H](C)C(=O)OC)cs1)C(C)C | -38.6% (active) |
| CCOC(=O)CCN(C)C1=Nc2ccc(Cl)cc2C(c2ccccc2)=[N+]([O-])C1 | 91.3% (inactive) |
| O=[N+]([O-])c1ccc(OP(=O)(CCl)N(CCCl)CCCl)cc1 (stereo not given) | 94.4% (inactive) |
| COc1ccc(N(CC(=O)NCCC[Te]c2ccccc2)C(=O)CNC(=O)OC(C)(C)C)cc1 | 3.6% (active) |
| CCn1c2ccccc2c2cc(C(=O)c3cccc4c3CCCN4)ccc21 | 110% (inactive) |
| CC(=O)Nc1ccc(NC(=O)c2ccc([As](O)O)cc2)cc1 | 44.5% (inactive) |
| CN1CCCCC1C(C)(O)c1ccccc1 (stereo not given) | 114% (inactive) |
| CC12CC=CCC1CCC1C2CCC2(C)C(c3ccc(=O)oc3)CCC12O (stereo not given) | -14% (active) |
| C/C(=C\c1cc(C(F)(F)F)nn1CCNC(=O)OC(C)(C)C)[C@@H]1C[C@@H]2O[C@]2(C)CCC[C@H](C)[C@H](O)[C@@H](C)C(=O)C(C)(C)[C@@H](O)CC(=O)O1 | 14.1% (inactive) |
| O=[N+]([O-])c1ccc([Se]C2CCCCC2Cl)c([N+](=O)[O-])c1 (stereo not given) | 78.8% (inactive) |
| CC(=O)O[C@H](C[C@H](C(C)C)N(C)C(=O)[C@@H](NC(=O)[C@H]1CCCCN1C)C(C)C)c1nc(C(=O)N[C@@H](Cc2ccccc2)C[C@H](C)C(=O)O)c(CCOCc2ccccc2)s1 | -29.3% (active) |
| CCCCCCCC[N+](C)(CCCCCCCC)CCCCCCCC | 32% (inactive) |
| NC(=O)C(Br)c1ccccc1 (stereo not given) | 97.7% (inactive) |
| CCOC(=O)N[C@H]1CCc2c(Br)c(OC)c(OC)c(OC)c2-c2ccc(SC)c(=O)cc21 | -39.9% (active) |
| O=C1NC(=O)C(=Cc2ccc(OCCCCC3CCCCC3)c(Cl)c2)C(=O)N1 | 92.8% (inactive) |
| Nc1c(F)cc(-c2nc3cc(F)ccc3[se]2)cc1F | 83.5% (inactive) |
| COC1CC2c3ccccc3C1C(C)=[N+]2C (stereo not given) | 113% (inactive) |
| CC(C)(NC(=O)O[C@@H]1CN2CCC1CC2)c1csc(-c2ccc(F)cc2)n1 | 90% (inactive) |
| C[C@]12CCc3nc(Nc4ccccc4F)sc3C1=CC[C@@H]1[C@@H]2CC[C@]2(C)C(=O)CC[C@@H]12 | 34.2% (inactive) |

Reference: PubChem BioAssay (NCI)
